Reference: the supplement of paper PMC11732987, “Enantioselective OTUD7B fragment discovery through chemoproteomics screening and high-throughput optimisation” (Communications Chemistry, 2025)

What was measured:
Experiment in all cases: log2 ratio of Biotin-Ahx-Ub-VS probe labelling (fragment/DMSO); higher = less target engagement (more negative = stronger competition), active = hit call of the paper (q ≤ 0.05, log2 ratio ≤ -1)
Settings in all cases: compound concentration: 200 uM; treatment time: 3 h
[1] = target: T1, USP19 (UniProt O94966)
T1 sequence (whole entry): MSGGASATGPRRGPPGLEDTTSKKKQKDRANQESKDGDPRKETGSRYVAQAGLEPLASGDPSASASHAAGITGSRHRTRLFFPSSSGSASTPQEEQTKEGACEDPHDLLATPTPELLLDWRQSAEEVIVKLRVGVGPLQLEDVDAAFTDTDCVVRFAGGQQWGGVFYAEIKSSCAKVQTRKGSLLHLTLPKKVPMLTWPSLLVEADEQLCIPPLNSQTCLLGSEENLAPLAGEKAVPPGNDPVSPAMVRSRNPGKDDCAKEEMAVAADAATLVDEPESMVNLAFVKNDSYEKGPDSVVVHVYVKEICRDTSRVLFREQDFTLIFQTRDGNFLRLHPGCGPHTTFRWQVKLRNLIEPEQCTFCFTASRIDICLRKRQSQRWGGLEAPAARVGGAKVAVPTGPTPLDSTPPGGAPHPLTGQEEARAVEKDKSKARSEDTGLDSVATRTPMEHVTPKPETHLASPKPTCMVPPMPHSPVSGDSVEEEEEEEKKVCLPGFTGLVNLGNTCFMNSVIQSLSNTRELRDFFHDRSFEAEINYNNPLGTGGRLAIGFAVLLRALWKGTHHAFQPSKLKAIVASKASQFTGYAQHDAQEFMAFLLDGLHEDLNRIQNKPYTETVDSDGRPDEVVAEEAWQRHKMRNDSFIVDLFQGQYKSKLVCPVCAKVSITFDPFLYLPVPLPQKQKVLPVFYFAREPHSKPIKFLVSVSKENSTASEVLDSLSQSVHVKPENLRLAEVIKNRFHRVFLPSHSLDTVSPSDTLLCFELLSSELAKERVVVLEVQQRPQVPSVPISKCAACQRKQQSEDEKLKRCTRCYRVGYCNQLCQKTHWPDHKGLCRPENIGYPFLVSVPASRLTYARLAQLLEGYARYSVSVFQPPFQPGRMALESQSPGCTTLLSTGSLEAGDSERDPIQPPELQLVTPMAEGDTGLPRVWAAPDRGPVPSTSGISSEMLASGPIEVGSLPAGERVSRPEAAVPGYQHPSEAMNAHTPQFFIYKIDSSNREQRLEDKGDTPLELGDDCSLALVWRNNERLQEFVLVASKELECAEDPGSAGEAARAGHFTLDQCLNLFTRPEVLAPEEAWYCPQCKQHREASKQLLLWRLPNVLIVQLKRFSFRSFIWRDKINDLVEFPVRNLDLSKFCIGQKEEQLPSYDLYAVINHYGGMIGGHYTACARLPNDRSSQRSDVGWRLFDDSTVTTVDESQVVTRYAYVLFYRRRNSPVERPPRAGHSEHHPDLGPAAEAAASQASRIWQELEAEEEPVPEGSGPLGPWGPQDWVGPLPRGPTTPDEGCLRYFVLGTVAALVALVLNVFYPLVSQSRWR
Outline: (§1)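 The table lists average log2 ratios of fragment over vehicle, from an unpaired t-test on global-median-normalised Spectronaut label-free quantities. Proteins with ≥2 unique peptides were used. Samples were HEK293T lysate (495 µg) treated in triplicate with fragment at 200 µM or vehicle for 3 h, then with Biotin-Ahx-Ub-VS (0.5 µM final) for 1 h, with labelled DUBs NeutrAvidin-enriched and run by diaPASEF LC-MS/MS.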

[2] = target: T2, USP22 (UniProt Q9UPT9)
T2 sequence (whole entry): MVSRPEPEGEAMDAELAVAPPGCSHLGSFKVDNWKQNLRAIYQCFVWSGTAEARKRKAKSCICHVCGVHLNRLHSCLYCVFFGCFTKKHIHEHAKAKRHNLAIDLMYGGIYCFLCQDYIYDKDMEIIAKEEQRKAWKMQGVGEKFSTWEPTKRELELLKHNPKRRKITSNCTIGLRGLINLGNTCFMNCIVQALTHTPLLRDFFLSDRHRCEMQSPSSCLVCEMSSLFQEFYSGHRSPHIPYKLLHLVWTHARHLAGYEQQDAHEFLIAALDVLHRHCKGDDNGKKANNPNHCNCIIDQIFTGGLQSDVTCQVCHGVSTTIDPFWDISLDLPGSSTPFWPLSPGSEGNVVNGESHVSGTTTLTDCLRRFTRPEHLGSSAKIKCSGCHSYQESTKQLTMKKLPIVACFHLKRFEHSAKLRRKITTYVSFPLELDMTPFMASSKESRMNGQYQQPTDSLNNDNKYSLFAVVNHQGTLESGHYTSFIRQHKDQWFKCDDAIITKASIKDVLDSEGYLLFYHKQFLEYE
Outline: as §1

[3] = target: USP24 (UniProt Q9UPU5)
Sequence of USP24 (Q9UPU5 whole entry): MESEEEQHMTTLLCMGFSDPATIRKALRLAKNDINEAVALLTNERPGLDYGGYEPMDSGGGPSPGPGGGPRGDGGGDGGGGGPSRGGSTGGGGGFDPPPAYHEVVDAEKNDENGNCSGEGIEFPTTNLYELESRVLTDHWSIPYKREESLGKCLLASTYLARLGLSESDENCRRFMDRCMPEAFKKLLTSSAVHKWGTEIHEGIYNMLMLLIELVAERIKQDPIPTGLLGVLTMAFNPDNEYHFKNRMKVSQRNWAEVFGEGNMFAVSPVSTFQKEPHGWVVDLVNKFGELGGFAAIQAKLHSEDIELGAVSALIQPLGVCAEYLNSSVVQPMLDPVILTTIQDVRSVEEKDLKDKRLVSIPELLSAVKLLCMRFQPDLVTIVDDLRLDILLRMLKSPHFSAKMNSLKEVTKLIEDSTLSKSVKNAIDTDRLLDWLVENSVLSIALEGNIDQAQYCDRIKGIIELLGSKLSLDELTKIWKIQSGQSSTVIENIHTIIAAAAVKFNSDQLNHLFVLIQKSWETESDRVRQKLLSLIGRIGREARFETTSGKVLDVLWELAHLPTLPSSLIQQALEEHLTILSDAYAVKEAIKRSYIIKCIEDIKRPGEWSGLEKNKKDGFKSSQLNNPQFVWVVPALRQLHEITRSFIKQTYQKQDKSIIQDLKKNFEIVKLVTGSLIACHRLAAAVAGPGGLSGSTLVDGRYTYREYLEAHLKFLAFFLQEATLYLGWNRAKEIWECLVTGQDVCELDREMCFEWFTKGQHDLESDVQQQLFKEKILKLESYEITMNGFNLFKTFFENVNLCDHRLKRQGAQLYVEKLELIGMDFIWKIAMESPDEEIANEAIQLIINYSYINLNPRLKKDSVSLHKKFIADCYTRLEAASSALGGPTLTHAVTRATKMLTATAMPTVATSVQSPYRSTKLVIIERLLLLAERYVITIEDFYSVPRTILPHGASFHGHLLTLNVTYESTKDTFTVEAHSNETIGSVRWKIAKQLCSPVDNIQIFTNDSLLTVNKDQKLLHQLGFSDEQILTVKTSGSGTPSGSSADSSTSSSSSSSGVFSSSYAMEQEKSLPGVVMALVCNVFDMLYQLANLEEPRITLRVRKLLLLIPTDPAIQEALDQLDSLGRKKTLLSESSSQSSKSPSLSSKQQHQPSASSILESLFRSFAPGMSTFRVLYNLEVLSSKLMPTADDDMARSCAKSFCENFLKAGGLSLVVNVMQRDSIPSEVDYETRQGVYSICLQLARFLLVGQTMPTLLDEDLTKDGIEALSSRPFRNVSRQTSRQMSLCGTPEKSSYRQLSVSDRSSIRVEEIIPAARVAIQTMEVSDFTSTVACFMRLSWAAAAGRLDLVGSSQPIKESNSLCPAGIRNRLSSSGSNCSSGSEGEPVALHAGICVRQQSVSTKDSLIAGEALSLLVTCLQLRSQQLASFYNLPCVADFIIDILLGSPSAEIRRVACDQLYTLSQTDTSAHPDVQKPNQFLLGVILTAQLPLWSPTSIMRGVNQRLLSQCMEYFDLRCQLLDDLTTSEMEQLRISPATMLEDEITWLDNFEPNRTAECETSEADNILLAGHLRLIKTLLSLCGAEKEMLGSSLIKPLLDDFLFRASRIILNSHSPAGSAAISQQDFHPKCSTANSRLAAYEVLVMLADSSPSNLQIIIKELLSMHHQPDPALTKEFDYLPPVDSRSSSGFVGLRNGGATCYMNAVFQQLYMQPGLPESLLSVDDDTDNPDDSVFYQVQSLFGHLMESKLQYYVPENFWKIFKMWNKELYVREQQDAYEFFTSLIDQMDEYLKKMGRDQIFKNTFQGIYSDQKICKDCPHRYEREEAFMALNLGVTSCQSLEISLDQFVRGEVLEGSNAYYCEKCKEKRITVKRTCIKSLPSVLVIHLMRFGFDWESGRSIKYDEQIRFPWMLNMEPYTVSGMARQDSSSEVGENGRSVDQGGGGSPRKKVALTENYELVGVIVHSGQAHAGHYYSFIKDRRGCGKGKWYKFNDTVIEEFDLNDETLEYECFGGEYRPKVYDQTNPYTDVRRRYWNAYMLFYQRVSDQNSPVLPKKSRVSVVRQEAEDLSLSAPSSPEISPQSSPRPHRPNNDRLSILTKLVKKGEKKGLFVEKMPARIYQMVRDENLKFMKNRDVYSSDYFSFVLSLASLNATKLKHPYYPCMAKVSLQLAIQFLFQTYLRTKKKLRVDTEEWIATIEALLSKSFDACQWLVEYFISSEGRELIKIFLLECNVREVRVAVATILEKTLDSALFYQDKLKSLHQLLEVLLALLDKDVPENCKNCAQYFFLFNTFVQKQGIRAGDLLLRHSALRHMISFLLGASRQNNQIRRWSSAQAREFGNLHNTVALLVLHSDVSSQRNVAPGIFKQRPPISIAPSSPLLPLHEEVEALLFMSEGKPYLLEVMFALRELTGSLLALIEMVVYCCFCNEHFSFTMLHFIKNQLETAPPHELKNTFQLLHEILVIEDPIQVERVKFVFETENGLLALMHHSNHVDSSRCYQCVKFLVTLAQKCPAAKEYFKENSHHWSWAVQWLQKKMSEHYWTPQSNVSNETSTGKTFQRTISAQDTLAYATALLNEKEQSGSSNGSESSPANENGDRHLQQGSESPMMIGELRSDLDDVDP
Outline: as §1

[4] = target: T3, USP25 (UniProt Q9UHP3)
T3 sequence (whole entry): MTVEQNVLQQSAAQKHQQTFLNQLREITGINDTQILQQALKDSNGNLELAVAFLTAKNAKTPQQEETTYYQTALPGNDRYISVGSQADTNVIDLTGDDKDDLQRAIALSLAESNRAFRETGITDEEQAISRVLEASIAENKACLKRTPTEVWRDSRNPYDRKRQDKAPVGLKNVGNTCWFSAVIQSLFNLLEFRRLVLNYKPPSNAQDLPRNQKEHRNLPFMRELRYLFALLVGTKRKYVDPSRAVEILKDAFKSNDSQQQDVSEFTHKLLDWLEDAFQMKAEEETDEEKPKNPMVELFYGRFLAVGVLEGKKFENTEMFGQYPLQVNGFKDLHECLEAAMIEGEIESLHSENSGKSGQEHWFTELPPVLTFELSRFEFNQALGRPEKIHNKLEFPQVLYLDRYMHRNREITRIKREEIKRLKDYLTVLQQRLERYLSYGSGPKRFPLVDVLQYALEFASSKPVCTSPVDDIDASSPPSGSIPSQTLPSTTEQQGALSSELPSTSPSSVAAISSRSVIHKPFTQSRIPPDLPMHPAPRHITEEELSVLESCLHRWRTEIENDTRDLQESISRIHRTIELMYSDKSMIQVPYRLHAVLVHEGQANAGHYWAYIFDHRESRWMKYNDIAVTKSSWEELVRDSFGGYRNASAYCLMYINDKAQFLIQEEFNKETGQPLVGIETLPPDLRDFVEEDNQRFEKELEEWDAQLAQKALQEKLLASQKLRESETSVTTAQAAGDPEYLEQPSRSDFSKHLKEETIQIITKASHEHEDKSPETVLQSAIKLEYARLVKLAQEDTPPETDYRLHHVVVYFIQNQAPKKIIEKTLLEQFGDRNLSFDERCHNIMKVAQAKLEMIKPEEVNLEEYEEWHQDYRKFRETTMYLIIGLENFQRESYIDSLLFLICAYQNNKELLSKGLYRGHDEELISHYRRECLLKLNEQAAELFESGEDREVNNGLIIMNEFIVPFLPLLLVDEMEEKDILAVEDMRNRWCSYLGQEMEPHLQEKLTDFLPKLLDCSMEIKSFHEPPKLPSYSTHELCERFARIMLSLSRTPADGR
Outline: as §1

[5] = target: T4, USP28 (UniProt Q96RU2)
T4 sequence (whole entry): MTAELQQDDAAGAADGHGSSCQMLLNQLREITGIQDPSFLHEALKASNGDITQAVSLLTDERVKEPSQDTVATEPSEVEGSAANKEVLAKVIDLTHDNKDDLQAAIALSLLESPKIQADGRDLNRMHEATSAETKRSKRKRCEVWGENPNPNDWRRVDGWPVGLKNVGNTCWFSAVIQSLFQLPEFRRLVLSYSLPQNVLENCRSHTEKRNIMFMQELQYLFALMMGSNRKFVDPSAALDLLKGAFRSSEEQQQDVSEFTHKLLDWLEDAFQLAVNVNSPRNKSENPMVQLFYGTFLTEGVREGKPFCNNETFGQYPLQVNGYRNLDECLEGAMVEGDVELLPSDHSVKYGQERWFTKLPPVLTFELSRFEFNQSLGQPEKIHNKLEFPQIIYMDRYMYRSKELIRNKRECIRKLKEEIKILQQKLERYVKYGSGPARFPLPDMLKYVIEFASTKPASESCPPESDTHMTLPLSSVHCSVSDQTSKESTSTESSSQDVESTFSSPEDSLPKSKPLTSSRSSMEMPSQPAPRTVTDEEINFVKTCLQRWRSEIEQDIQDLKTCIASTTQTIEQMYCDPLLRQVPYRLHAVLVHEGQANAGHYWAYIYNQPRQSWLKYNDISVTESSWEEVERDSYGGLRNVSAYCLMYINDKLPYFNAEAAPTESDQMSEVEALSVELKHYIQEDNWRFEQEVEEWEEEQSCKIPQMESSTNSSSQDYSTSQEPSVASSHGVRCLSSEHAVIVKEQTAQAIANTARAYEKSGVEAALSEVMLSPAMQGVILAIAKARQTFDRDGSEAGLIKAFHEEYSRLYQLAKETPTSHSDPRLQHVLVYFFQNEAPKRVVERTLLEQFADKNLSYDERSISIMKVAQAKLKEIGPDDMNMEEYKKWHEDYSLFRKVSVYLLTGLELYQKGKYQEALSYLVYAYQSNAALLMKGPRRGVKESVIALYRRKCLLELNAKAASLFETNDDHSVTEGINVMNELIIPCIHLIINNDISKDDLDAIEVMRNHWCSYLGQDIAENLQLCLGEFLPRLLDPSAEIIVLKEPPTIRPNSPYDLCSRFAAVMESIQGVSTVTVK
Outline: as §1

Measured: log2 ratio of Biotin-Ahx-Ub-VS probe labelling

Cl.O=C(CCl)N1CCCC(c2ncc[nH]2)C1 (stereo not given)
inactive: [1] -0.0532 | [2] 0.0588 | [3] -0.108 | [4] -0.511 | [5] -0.212
